From PubChem BioAssay (EPA / NIEHS) come the findings set out here.

Values joined by “and” are separate entries in the source; they are usually repeats but may differ in a detail not shown here. Equal entries are not always repeated. Active and inactive are the calls of the source. How the source made its calls: active means hit-call score of the fitted dose curve at least 0.9, where 1 is the maximum; inactive means score below 0.9.

The AC50 is the midpoint of the concentration-response curve, whichever way the signal moves.

Read-out in one assay: TIMP metallopeptidase inhibitor 2 (TIMP2), TIMP2 (gene 7077)
Briefly: BSK_KF3CT_TIMP2: BioMAP Diversity Plus: KF3CT Assay for TIMP metallopeptidase inhibitor 2 (TIMP2) Biomarker Activity (AID 2283071). To be noted: primary human keratinocytes with fibroblasts; actives raise or lower the signal. The method in brief: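 Co-culture of human primary keratinocytes and foreskin fibroblasts, measured 24 h after chemical dosing. TIMP-2 quantified by ELISA and fitted in both directions relative to DMSO. Cytotoxicity checked in parallel cultures by SRB total-protein staining.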
As to `CN(C(=O)C(F)(F)C(F)(F)C(F)(F)F)[Si](C)(C)C`, the result was inactive.

For `C=C(C)C(=O)OCC(F)(F)C(F)(F)C(F)(F)C(F)F`, the result was inactive.

For `NC(=O)C(F)(F)C(F)(F)C(F)(F)C(F)(F)C(N)=O`, the outcome was inactive.

`O=C(O)C(F)(F)C(F)(F)C(F)(F)OC(F)(F)F`: the result was inactive.

Take `FC(F)(F)C(F)(F)C(F)(F)CC1CO1` (stereo unspecified): the outcome was inactive.

For the compound `FC(F)(F)C(F)(F)C(F)(F)C(F)(F)C(F)(F)C(F)(F)CC[Si](Cl)(Cl)Cl`, the result was inactive.

Take `NC(=O)C(F)(F)C(F)(F)C(F)(F)C(F)F`: the outcome was inactive.

Take `OCCCCC(F)(F)C(F)(F)C(F)(F)C(F)(F)F`: the result was inactive.

`OCC(F)(F)C(F)(F)C(F)(F)C(F)(F)C(F)(F)C(F)(F)CO`: the result was inactive.

On to `C=CC(=O)OCCC(F)(F)C(F)(F)C(F)(F)C(F)(F)F`, for which the outcome was inactive.

Regarding `O=S(=O)(O)CCC(F)(F)C(F)(F)C(F)(F)C(F)(F)F`, the result was inactive.

Take `O=C(O)C(F)(F)C(F)(F)C(F)(F)C(=O)O`: the result was inactive.

In the case of `NC(O)(C(F)(F)F)C(F)(F)F`, the result was inactive.

On to `OCCCC(F)(F)C(F)(F)C(F)(F)C(F)(F)C(F)(F)C(F)(F)C(F)(F)C(F)(F)F`, for which the AC50 was 14.5 µM (active) and 8.21 µM (active).

For `O=C(O)C(F)(F)OC(F)(F)C(F)(F)OC(F)(F)C(F)(F)OC(F)(F)F`, the result was inactive.

In the case of `O=C(O)CCC(F)(F)C(F)(F)C(F)(F)F`, the result was inactive.

Consider `OCC(O)CC(F)(F)C(F)(F)C(F)(F)C(F)(F)C(F)(F)C(F)(F)C(F)(F)C(F)(F)F` (stereo unspecified), for which the result was inactive.

On to `NC(=O)C(F)(F)C(F)(F)C(F)(F)F`, for which the outcome was inactive.

`O=S(=O)(Cl)C(F)(F)C(F)(F)C(F)(F)C(F)(F)C(F)(F)C(F)(F)C(F)(F)C(F)(F)F`: the result was inactive.

Regarding `NCC(F)(F)C(F)(F)C(F)(F)C(F)(F)C(F)(F)C(F)(F)F`, the result was inactive.

On to `COC(F)(C(F)F)C(F)(F)F` (stereo unspecified), for which the outcome was inactive.

Take `OCC(O)CC(F)(F)C(F)(F)C(F)(F)C(F)(F)F` (stereo unspecified): the result was inactive.

Take `C[Si](Cl)(Cl)CCC(F)(F)C(F)(F)C(F)(F)C(F)(F)C(F)(F)C(F)(F)F`: the result was inactive.

For `CO[Si](C)(CCC(F)(F)C(F)(F)C(F)(F)C(F)(F)C(F)(F)C(F)(F)F)OC`, the outcome was inactive.

Regarding `O=S(=O)(O)CCC(F)(F)C(F)(F)C(F)(F)C(F)(F)C(F)(F)C(F)(F)C(F)(F)C(F)(F)F`, the outcome was inactive.

Regarding `C=CC(=O)OCC(F)(F)C(F)(F)C(F)(F)COC(=O)C=C`, the AC50 is 30 µM (active).

In the case of `O=C(O)C(F)(F)C(F)(F)C(F)(F)C(F)(F)C(F)(F)C(F)(F)C(F)F`, the result was inactive.

Take `CCN=C1C=CC(=C(c2ccc(N(CC)CC)cc2)c2ccc(N(CC)CC)cc2)c2ccccc21`: the AC50 was 1.87 µM (active) and 1.66 µM (active).

As for `OCC(F)(F)C(F)(F)C(F)(F)CO`, the outcome was inactive.

Take `CCOC(=O)CC(=O)C(F)(F)C(F)(F)F`: the outcome was inactive.

In the case of `NC(=O)C(F)(F)C(F)(F)C(F)(F)C(F)(F)C(F)(F)C(F)(F)C(F)(F)F`, the result was inactive.

On to `OC(O)C(F)(F)C(F)(F)F`, for which the result was inactive.

As to `O=C(Cl)C(F)(F)C(F)(F)C(F)(F)C(F)(F)C(F)(F)C(F)(F)C(F)(F)F`, the result was inactive.

Read-out in the next assay: C-C motif chemokine 2 (Homo sapiens) (UniProt P13500)
Briefly: BSK_KF3CT_MCP1: BioMAP Diversity Plus: KF3CT Assay for Monocyte Chemoattractant Protein 1 (MCP1/CCL2) Biomarker Activity (AID 2283073). Particulars: primary human keratinocytes with fibroblasts; actives raise or lower the signal. In a few lines:
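Human keratinocyte–foreskin fibroblast co-culture; MCP-1 measured by ELISA 24 h after dosing. Bidirectional fit vs DMSO; cytotoxicity tracked by SRB total protein in parallel cultures.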
For `CN(C(=O)C(F)(F)C(F)(F)C(F)(F)F)[Si](C)(C)C`, the outcome was inactive.

Regarding `C=C(C)C(=O)OCC(F)(F)C(F)(F)C(F)(F)C(F)F`, the result was inactive.

Regarding `NC(=O)C(F)(F)C(F)(F)C(F)(F)C(F)(F)C(N)=O`, the result was inactive.

As to `O=C(O)C(F)(F)C(F)(F)C(F)(F)OC(F)(F)F`, the outcome was inactive.

Consider `FC(F)(F)C(F)(F)C(F)(F)CC1CO1` (stereo unspecified), for which the outcome was inactive.

On to `FC(F)(F)C(F)(F)C(F)(F)C(F)(F)C(F)(F)C(F)(F)CC[Si](Cl)(Cl)Cl`, for which the outcome was inactive.

With `NC(=O)C(F)(F)C(F)(F)C(F)(F)C(F)F`, the outcome was inactive.

Take `OCCCCC(F)(F)C(F)(F)C(F)(F)C(F)(F)F`: the result was inactive.

As to `OCC(F)(F)C(F)(F)C(F)(F)C(F)(F)C(F)(F)C(F)(F)CO`, the outcome was inactive.

In the case of `C=CC(=O)OCCC(F)(F)C(F)(F)C(F)(F)C(F)(F)F`, the outcome was inactive.

For the compound `O=S(=O)(O)CCC(F)(F)C(F)(F)C(F)(F)C(F)(F)F`, the result was inactive.

For the compound `O=C(O)C(F)(F)C(F)(F)C(F)(F)C(=O)O`, the outcome was inactive.

`NC(O)(C(F)(F)F)C(F)(F)F`: the outcome was inactive.

As for `OCCCC(F)(F)C(F)(F)C(F)(F)C(F)(F)C(F)(F)C(F)(F)C(F)(F)C(F)(F)F`, the concentration at half-maximal activity (AC50) was 11 µM (active) and 8.31 µM (active).

`O=C(O)C(F)(F)OC(F)(F)C(F)(F)OC(F)(F)C(F)(F)OC(F)(F)F`: the result was inactive.

In the case of `O=C(O)CCC(F)(F)C(F)(F)C(F)(F)F`, the result was inactive.

For `OCC(O)CC(F)(F)C(F)(F)C(F)(F)C(F)(F)C(F)(F)C(F)(F)C(F)(F)C(F)(F)F` (stereo unspecified), the result was inactive.

With `NC(=O)C(F)(F)C(F)(F)C(F)(F)F`, the outcome was inactive.

Take `O=S(=O)(Cl)C(F)(F)C(F)(F)C(F)(F)C(F)(F)C(F)(F)C(F)(F)C(F)(F)C(F)(F)F`: the result was inactive.

On to `NCC(F)(F)C(F)(F)C(F)(F)C(F)(F)C(F)(F)C(F)(F)F`, for which the result was inactive.

Regarding `COC(F)(C(F)F)C(F)(F)F` (stereo unspecified), the result was inactive.

As to `OCC(O)CC(F)(F)C(F)(F)C(F)(F)C(F)(F)F` (stereo unspecified), the outcome was inactive.

With `C[Si](Cl)(Cl)CCC(F)(F)C(F)(F)C(F)(F)C(F)(F)C(F)(F)C(F)(F)F`, the outcome was inactive.

Turning to `CO[Si](C)(CCC(F)(F)C(F)(F)C(F)(F)C(F)(F)C(F)(F)C(F)(F)F)OC`, the outcome was inactive.

Take `O=S(=O)(O)CCC(F)(F)C(F)(F)C(F)(F)C(F)(F)C(F)(F)C(F)(F)C(F)(F)C(F)(F)F`: the outcome was inactive.

`C=CC(=O)OCC(F)(F)C(F)(F)C(F)(F)COC(=O)C=C`: the AC50 is 22.3 µM (active) and 12.7 µM (active).

On to `O=C(O)C(F)(F)C(F)(F)C(F)(F)C(F)(F)C(F)(F)C(F)(F)C(F)F`, for which the outcome was inactive.

Turning to `CCN=C1C=CC(=C(c2ccc(N(CC)CC)cc2)c2ccc(N(CC)CC)cc2)c2ccccc21`, the AC50 is 3.2 µM (active) and 2.66 µM (active).

For the compound `OCC(F)(F)C(F)(F)C(F)(F)CO`, the result was inactive.

On to `CCOC(=O)CC(=O)C(F)(F)C(F)(F)F`, for which the result was inactive.

As for `NC(=O)C(F)(F)C(F)(F)C(F)(F)C(F)(F)C(F)(F)C(F)(F)C(F)(F)F`, the result was inactive.

For the compound `OC(O)C(F)(F)C(F)(F)F`, the result was inactive.

In the case of `O=C(Cl)C(F)(F)C(F)(F)C(F)(F)C(F)(F)C(F)(F)C(F)(F)C(F)(F)F`, the result was inactive.
